This note sets out measurements from article PMC7862700, “An all-to-all approach to the identification of sequence-specific readers for epigenetic DNA modifications on cytosine”.

Test in all cases: DAPPL (digital affinity profiling via proximity ligation, sequencing); 10 mM Tris-HCl pH 7.5, 50 mM NaCl, 1 mM DTT, 4% glycerol, room temperature, 30 min; GST-TFs on glutathione beads, 16-mer random dsDNA library, 0.1% formaldehyde crosslink after washing; high values mean tight binding
One assay has as its target T1, FEV (Homo sapiens, UniProt Q99581 1-238).
T1 sequence: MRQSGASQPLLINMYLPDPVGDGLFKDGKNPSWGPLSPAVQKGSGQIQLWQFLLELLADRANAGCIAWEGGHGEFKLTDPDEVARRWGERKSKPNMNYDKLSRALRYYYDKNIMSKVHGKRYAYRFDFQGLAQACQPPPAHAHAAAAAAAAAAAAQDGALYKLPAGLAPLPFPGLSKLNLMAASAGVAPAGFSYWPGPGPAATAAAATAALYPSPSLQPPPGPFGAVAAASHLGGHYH
The note with it: protein: recombinant; tags: N-terminal GST; dsDNA, one strand shown. In a few lines:
(§1)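 Binding signal is each hexamer's read frequency for a factor divided by its frequency in the tag-only sample. The factors were GST-fused human transcription factors from yeast, captured on glutathione beads, DNA-barcoded and pooled with that sample. Pools were incubated with 200 nmole of a random double-stranded 16-mer DNA library in Tris/NaCl/DTT/glycerol buffer at room temperature for 30 min, then washed, crosslinked with 0.1% formaldehyde, proximity-ligated with BsaI/T4 ligase (1 h, 37 °C), PCR-amplified and sequenced on an Illumina NextSeq500.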

The target of the next assay is ETV5 (Homo sapiens, UniProt P41161 1-510). The note with it: protein: recombinant; tags: N-terminal GST; dsDNA, one strand shown. In a few lines:
as §1

The next assay concerns the target HSF1 (Homo sapiens, UniProt Q00613 1-529). The note with it: protein: recombinant; tags: N-terminal GST; chain copies: 3; dsDNA, one strand shown. In a few lines:
as §1

For another assay, the target named is T2, SPIC (Homo sapiens, UniProt Q8N5J4 1-248).
T2 sequence: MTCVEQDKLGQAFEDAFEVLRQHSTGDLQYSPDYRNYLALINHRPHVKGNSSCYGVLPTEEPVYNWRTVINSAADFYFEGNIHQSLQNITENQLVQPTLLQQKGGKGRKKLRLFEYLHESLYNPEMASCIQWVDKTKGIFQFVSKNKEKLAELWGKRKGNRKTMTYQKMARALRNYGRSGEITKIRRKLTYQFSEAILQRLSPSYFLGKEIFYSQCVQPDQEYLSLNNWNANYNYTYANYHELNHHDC
Conditions: protein: recombinant; tags: N-terminal GST; dsDNA, one strand shown. Put shortly:
as §1

A further assay concerns the target ELF4 (Homo sapiens, UniProt Q99607 1-663). The note with it: protein: recombinant; tags: N-terminal GST; dsDNA, one strand shown. In a few lines: as §1
The target in a further assay is T3, ELK4 (Homo sapiens, UniProt P28324-2 1-405).
T3 sequence: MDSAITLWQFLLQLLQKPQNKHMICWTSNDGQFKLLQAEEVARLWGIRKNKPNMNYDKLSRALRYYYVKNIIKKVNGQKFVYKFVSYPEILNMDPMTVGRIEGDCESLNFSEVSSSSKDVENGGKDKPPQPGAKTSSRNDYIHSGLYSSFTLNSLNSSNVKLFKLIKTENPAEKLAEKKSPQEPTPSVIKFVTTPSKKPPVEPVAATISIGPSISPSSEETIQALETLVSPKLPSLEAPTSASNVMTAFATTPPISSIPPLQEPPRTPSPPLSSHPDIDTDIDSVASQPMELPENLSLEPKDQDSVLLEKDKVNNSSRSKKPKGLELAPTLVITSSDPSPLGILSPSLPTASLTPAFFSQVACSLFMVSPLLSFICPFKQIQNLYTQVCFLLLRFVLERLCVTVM
The note with it: protein: recombinant; tags: N-terminal GST; dsDNA, one strand shown. In a few lines: as §1

The target in another assay is T4, ETV2 (Homo sapiens, UniProt O00321 1-342).
T4 sequence: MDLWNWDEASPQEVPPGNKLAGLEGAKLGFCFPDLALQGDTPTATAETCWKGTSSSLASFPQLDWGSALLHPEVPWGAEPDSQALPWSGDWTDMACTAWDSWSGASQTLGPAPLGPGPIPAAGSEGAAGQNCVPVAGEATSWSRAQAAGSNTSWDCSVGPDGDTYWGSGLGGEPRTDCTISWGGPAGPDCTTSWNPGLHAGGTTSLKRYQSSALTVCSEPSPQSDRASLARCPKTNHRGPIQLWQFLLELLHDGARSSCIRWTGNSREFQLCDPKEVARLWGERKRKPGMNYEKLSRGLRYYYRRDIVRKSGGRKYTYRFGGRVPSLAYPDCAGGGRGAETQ
The note with it: protein: recombinant; tags: N-terminal GST; dsDNA, one strand shown. In a few lines: as §1

A further assay deals with T5, ELF3 (Homo sapiens, UniProt P78545 1-371).
T5 sequence: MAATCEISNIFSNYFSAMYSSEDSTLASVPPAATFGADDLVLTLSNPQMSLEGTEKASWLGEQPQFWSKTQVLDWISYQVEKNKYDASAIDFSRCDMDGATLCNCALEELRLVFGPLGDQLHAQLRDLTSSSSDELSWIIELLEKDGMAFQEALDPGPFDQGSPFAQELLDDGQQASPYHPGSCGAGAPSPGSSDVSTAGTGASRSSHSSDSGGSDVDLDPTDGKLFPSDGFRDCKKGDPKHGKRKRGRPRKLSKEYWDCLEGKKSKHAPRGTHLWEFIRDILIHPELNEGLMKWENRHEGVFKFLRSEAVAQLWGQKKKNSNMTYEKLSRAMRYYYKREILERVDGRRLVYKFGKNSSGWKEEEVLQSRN
Conditions: protein: recombinant; tags: N-terminal GST; dsDNA, one strand shown. In a few lines:
as §1

A further assay deals with CRX (Homo sapiens, UniProt O43186 1-299). Conditions: protein: recombinant; tags: N-terminal GST; dsDNA, one strand shown. In a few lines:
as §1

The target in the next assay is ETV1 (Homo sapiens, UniProt P50549 1-477). The note with it: protein: recombinant; tags: N-terminal GST; dsDNA, one strand shown. In a few lines:
as §1

In a further assay the target is T6, ERF (Homo sapiens, UniProt P50548 1-548).
T6 sequence: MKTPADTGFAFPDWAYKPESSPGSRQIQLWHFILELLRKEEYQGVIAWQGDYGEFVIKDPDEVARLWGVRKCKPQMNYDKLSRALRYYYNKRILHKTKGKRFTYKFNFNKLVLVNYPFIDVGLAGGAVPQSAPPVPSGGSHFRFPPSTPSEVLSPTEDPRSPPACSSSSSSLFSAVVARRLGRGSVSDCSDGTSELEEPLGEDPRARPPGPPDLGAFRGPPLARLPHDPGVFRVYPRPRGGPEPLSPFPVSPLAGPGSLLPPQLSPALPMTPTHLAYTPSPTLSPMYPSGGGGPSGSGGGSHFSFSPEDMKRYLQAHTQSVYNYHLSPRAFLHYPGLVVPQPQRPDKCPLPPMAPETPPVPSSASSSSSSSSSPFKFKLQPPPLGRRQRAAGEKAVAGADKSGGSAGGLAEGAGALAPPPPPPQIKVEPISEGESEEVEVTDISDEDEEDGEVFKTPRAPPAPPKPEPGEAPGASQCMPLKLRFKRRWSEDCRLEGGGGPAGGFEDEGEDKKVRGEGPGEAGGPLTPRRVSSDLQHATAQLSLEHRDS
Conditions: protein: recombinant; tags: N-terminal GST; dsDNA, one strand shown. In a few lines:
as §1

A further assay deals with T7, ETV3L (Homo sapiens, UniProt Q6ZN32 1-361).
T7 sequence: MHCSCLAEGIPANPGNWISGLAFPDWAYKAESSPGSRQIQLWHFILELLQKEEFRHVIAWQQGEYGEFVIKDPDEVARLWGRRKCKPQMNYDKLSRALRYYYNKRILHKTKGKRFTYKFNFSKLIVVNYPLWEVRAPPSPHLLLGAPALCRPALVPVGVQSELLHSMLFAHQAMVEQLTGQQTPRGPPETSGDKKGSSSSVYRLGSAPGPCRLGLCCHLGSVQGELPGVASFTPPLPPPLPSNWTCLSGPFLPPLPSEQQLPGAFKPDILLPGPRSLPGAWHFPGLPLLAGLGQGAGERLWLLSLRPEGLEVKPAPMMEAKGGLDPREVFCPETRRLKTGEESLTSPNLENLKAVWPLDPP
Conditions: protein: recombinant; tags: N-terminal GST; dsDNA, one strand shown. Put shortly:
as §1

The target in the next assay is T8, ETS2 (Homo sapiens, UniProt P15036 1-469).
T8 sequence: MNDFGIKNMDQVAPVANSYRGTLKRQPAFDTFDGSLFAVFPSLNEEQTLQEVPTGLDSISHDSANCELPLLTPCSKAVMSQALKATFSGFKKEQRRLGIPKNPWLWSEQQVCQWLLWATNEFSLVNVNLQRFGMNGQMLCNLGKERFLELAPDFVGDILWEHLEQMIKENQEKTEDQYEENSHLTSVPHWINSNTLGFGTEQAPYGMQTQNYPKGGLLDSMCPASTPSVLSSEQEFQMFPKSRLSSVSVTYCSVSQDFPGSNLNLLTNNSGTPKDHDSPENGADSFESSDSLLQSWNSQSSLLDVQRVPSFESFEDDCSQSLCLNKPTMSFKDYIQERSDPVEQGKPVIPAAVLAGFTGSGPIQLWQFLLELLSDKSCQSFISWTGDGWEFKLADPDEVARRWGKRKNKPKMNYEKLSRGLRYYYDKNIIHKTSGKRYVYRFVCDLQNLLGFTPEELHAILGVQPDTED
Conditions: protein: recombinant; tags: N-terminal GST; dsDNA, one strand shown. In a few lines: as §1

For another assay, the target named is T9, SPDEF (Homo sapiens, UniProt O95238 1-335).
T9 sequence: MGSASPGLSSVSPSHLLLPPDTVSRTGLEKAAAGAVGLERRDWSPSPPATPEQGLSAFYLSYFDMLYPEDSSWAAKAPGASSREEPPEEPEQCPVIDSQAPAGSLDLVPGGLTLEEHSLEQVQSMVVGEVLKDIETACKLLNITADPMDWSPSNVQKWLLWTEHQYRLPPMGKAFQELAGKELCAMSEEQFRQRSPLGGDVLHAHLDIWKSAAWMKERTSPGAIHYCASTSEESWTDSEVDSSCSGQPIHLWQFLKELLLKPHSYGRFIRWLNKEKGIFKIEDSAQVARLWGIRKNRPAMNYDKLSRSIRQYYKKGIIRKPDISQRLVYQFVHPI
The note with it: protein: recombinant; tags: N-terminal GST; dsDNA, one strand shown. In a few lines:
as §1

In another assay the target is T10, ETV7 (Homo sapiens, UniProt Q9Y603 1-341).
T10 sequence: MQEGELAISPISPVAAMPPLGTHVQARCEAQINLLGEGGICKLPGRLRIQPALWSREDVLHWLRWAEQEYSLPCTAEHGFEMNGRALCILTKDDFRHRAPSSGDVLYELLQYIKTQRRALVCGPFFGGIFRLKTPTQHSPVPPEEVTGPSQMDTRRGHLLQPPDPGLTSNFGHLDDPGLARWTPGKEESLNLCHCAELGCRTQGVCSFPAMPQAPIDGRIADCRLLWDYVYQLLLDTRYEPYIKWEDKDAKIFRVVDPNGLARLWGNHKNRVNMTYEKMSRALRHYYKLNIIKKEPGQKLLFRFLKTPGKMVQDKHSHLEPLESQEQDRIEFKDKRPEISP
The note with it: protein: recombinant; tags: N-terminal GST; dsDNA, one strand shown. Put shortly: as §1

In the next assay the target is T11, ELF5 (Homo sapiens, UniProt Q9UKW6-2 1-255).
T11 sequence: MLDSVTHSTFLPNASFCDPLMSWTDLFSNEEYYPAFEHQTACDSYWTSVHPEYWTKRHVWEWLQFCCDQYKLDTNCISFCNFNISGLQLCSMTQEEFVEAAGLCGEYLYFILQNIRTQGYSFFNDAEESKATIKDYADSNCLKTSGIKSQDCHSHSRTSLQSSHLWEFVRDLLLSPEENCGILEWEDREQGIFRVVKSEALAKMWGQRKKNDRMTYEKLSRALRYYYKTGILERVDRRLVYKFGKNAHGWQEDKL
Conditions: protein: recombinant; tags: N-terminal GST; dsDNA, one strand shown. Put shortly:
as §1

Another assay has as its target T12, ETV3 (Homo sapiens, UniProt P41162-2 1-143).
T12 sequence: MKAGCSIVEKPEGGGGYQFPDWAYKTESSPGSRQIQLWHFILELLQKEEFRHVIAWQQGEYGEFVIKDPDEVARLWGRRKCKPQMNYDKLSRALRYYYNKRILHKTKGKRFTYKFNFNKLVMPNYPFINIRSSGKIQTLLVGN
Conditions: protein: recombinant; tags: N-terminal GST; dsDNA, one strand shown. Put shortly: as §1

Another assay deals with ETV6 (Homo sapiens, UniProt P41212 1-452). Conditions: protein: recombinant; tags: N-terminal GST; dsDNA, one strand shown. Put shortly: as §1
Sequence of ETV6 (P41212 whole entry): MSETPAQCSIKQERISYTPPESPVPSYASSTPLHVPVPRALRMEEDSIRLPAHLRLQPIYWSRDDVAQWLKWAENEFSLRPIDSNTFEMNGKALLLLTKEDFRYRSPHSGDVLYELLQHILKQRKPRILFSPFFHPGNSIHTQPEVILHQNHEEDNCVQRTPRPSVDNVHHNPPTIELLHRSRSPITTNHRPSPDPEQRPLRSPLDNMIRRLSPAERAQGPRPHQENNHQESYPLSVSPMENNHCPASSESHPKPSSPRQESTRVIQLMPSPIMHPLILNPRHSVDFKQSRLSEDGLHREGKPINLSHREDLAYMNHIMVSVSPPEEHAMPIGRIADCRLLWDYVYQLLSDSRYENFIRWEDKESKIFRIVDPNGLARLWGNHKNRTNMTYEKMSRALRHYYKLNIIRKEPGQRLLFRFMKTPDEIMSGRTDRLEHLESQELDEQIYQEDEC

Sequence of CRX (O43186 whole entry): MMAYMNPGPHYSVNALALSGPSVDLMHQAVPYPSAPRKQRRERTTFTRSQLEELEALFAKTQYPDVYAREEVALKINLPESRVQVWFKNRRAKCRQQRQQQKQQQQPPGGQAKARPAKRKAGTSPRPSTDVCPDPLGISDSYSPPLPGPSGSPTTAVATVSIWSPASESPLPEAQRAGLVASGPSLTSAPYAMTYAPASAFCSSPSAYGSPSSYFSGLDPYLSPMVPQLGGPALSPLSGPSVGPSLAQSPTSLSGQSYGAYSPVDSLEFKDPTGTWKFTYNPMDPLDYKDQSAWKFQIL
Sequence of ETV1 (P50549 whole entry): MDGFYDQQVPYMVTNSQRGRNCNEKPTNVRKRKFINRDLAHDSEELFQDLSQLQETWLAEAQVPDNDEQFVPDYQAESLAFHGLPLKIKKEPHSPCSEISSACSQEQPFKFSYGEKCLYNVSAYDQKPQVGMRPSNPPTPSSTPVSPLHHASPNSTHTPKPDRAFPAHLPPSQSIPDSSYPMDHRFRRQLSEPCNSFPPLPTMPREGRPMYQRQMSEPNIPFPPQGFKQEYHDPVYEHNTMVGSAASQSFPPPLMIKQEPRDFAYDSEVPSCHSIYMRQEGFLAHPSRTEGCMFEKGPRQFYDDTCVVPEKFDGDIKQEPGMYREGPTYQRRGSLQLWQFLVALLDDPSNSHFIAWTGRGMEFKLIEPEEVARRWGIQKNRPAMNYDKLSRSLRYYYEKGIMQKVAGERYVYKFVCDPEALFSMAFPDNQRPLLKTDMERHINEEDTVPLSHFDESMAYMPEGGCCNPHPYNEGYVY
Sequence of ELF4 (Q99607 whole entry): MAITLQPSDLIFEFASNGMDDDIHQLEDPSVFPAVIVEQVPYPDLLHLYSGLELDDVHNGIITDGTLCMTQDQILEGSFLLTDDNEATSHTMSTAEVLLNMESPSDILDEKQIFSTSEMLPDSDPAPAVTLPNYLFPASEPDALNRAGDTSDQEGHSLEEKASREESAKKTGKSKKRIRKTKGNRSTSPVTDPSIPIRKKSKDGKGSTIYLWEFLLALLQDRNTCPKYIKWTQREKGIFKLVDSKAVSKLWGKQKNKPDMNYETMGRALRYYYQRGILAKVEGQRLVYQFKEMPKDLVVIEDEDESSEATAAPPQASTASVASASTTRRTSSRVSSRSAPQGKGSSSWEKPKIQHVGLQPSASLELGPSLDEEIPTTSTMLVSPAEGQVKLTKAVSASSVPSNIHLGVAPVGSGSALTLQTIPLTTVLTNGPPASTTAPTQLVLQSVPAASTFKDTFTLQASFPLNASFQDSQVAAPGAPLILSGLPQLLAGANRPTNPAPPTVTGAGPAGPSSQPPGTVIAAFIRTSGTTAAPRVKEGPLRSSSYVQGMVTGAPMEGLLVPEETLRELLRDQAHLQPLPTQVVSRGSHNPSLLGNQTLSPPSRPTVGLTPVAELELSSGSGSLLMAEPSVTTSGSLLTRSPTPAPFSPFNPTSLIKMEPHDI
Sequence of ETV5 (P41161 whole entry): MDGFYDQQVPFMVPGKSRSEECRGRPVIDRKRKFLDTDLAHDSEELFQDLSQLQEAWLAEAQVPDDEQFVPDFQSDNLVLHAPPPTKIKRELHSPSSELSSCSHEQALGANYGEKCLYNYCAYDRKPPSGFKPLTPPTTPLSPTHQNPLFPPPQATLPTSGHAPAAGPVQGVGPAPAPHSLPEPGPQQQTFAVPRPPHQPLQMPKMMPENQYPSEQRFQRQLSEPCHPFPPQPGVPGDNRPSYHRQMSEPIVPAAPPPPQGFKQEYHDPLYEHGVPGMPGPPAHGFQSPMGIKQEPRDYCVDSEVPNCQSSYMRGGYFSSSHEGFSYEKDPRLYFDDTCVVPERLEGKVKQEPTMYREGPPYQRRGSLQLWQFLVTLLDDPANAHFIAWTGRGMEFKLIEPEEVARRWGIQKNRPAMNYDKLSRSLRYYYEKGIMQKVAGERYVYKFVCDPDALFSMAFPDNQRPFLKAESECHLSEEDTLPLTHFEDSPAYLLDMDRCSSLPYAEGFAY
Sequence of HSF1 (Q00613 whole entry): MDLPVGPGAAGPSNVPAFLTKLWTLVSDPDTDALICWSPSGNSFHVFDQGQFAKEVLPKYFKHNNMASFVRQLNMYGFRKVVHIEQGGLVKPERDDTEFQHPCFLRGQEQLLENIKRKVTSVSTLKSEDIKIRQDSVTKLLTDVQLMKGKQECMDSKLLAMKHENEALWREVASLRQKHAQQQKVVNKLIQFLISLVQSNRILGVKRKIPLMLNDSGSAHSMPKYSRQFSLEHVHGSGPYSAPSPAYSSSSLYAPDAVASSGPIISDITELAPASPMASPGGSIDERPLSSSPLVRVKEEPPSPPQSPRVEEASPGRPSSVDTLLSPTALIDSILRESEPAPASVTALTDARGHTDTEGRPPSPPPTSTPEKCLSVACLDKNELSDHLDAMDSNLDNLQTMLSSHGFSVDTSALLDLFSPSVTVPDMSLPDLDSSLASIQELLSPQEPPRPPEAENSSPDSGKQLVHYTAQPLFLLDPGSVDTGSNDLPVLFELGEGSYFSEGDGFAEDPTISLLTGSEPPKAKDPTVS

Consider TACGAA, for which the binding signal in the assay with FEV is 1.29 fold enrichment (6-mer frequency, TF over GST control); in the assay with ETV5, 1.21 fold enrichment (6-mer frequency, TF over GST control); with HSF1 it was 1.38 fold enrichment (6-mer frequency, TF over GST control); with SPIC it was 1.11 fold enrichment (6-mer frequency, TF over GST control); in the assay with ELF4, 1.31 fold enrichment (6-mer frequency, TF over GST control); with ELK4, 1.23 fold enrichment (6-mer frequency, TF over GST control). Further, the binding signal was 1.16 fold enrichment (6-mer frequency, TF over GST control) with ETV2; 1.25 fold enrichment (6-mer frequency, TF over GST control) with ELF3; 1.32 fold enrichment (6-mer frequency, TF over GST control) with CRX; 1.24 fold enrichment (6-mer frequency, TF over GST control) with ETV1; 1.28 fold enrichment (6-mer frequency, TF over GST control) with ERF; 1.27 fold enrichment (6-mer frequency, TF over GST control) with ETV3L. The binding signal was 1.18 fold enrichment (6-mer frequency, TF over GST control) with ETS2; 1.18 fold enrichment (6-mer frequency, TF over GST control) with SPDEF; 1.31 fold enrichment (6-mer frequency, TF over GST control) with ETV7; 1.2 fold enrichment (6-mer frequency, TF over GST control) in the assay with ELF5; 1.19 fold enrichment (6-mer frequency, TF over GST control) with ETV3; 1.18 fold enrichment (6-mer frequency, TF over GST control) in the assay with ETV6.
